The source of these data is PubChem BioAssay AID431 (Sanford-Burnham Center for Chemical Genomics, 2006).

About 1,100 (1.7%) of roughly 63,000 compounds were called active. This excerpt belongs to a sample that is enriched for actives. Results with a measured potency or affinity are listed apart. Unmarked numbers belong to inactive results.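 The calls were made as follows: active = compounds whose percent cytotoxicity in the single-dose primary screen, scaled between solvent and toxic-drug controls, exceeds 50; inactive = the rest.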

This assay is described as follows: viability loss of HPDE-C7K cells – cell-based, fluorescence, HTS, primary screen (AID 431).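 Also: 0% = DMSO solvent wells and 100% = doxorubicin-treated wells.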 The conditions noted are these: HPDE-C7K KRASV12 cells, Alamar Blue viability, 48 h; at 10 µM; stronger effect = higher value.
Turning to `CC(C)(C)OC(=O)c1c(N)n(Cc2ccco2)c2nc3ccccc3nc12`, the cytotoxicity is 56.1% (active).
With `CCn1nc(-c2cccs2)nc2c(=O)n(C)c(=O)nc1-2`, the cytotoxicity was 127% (active).
Under `O=P(C(c1ccc2c(c1)OCO2)N1CCOCC1)(N1CCOCC1)N1CCOCC1` (stereo not given) stands -15.1%.
For `CCc1nc2ccccc2c(=O)n1-c1cccc(OC)c1`, the cytotoxicity is -14%.
For `COc1ccc(CCNC(=O)c2c(N)n(CCN3CCOCC3)c3nc4ccccc4nc23)cc1`, the cytotoxicity is 76.9% (active).
As to `O=c1[nH]c(=O)n(C2CCCCCC2)c(O)c1C=NCCCN1CCOCC1`, the cytotoxicity was -13.6%.
For `CCOC(=O)c1c(N)n(Cc2ccco2)c2nc3ccccc3nc12`, the cytotoxicity was -13.8%.
Under `COc1ccc(Cn2c(N)c(C(=O)NCc3ccco3)c3nc4ccccc4nc32)cc1` stands 75.2% (active); under `c1ccc2c(CCNCc3ccc4c(c3)OCO4)c[nH]c2c1`, 23.6%.
Then `O=c1c2ccccc2nc(-c2cccs2)n1-c1cnccn1`, with 15.2%; and `CCCCn1c(N)c(C(=O)NCCN2CCOCC2)c2nc3ccccc3nc21`, with -9.3%.
For the compound `C[C@@]1(CO)[C@H](O)CC[C@@]2(C)[C@H]1CC[C@H]1C[C@@H]3C[C@@]12CC[C@]3(O)CO`, the cytotoxicity was 69.7% (active).
Under `CCCCCn1c(N)c(C(=O)NCCN2CCOCC2)c2nc3ccccc3nc21` stands 6.4%.
Under `COCCOC(=O)c1c(N)n(Cc2ccco2)c2nc3ccccc3nc12` stands 15.2%.
Under `CCCCCn1c(=O)c(C(=O)NCc2ccccn2)c(O)c2ccccc21` stands 8.3%.
For `OC1(c2ccccc2F)CC2CCC(C1)N2CCN1CCOCC1` (stereo not given), the cytotoxicity was -1.8%.
Take `Nc1c(C(=O)NCc2ccco2)c2nc3ccccc3nc2n1Cc1ccc(F)cc1`: the cytotoxicity was 95.8% (active).
Under `COC(=O)c1ccc(COc2cc(C)cc3oc(=O)c4c(c23)CCCC4)o1` stands 4.3%; under `CCCNS(=O)(=O)c1ccc(OCC(=O)N2CCN(Cc3ccccc3)CC2)cc1`, 8%.
Then `CCc1nc(N2CCNCC2)c(C#N)c2c1CSC(C)(C)C2`, with 31.9%; and `COc1ccc(-n2c(SC)nc3ccccc3c2=O)cc1`, with -4.7%; and `CC(C)[C@@]1(NC(=O)[C@@H]2C=C3c4cccc5[nH]cc(c45)C[C@H]3N(C)C2)O[C@@]2(O)[C@@H]3CCCN3C(=O)[C@H](Cc3ccccc3)N2C1=O`, with 29.5%.
Under `CC(C)[C@@]1(NC(=O)[C@@H]2C[C@@H]3c4cccc5[nH]cc(c45)C[C@H]3N(C)C2)O[C@@]2(O)[C@@H]3CCCN3C(=O)[C@H](Cc3ccccc3)N2C1=O` stands 77.9% (active); under `CC(=O)CC(C)(C)n1c[n+](C)nn1`, 18.4%; under `CSC(=Nc1ccccc1)c1c(O)n(C)c(=O)n(C)c1=O`, 5.2%.
Regarding `CCOC(=O)c1c(N)n(CCN2CCCCC2)c2nc3ccccc3nc12`, the cytotoxicity was 1.7%.
Under `CCCCn1c(=O)c(C(=O)Nc2cnccn2)c(O)c2ccccc21` stands 51.5% (active); under `O=C1CN=C(c2ccccc2)c2oc3ccc(Br)cc3c2N1`, -15.6%.
Consider `Cc1ccc2c(c1)C(c1ccccc1)NCC(=O)N2` (stereo not given), for which the cytotoxicity was 2.7%.
Then `Cc1nc2c(-c3ccc(F)cc3)c(C)nn2c(C)c1CCC(=O)N1CCC2(CC1)OCCO2`, with 9.4%.
Turning to `CCCCc1nc(N2CCNCC2)c(C#N)c2c1CSC(C)(C)C2`, the cytotoxicity was 71.5% (active).
In the case of `COC(=O)C(O)(c1ccc2c(c1)CCCN2)C(F)(F)F` (stereo not given), the cytotoxicity was -24.5%.
Under `Cc1ccc(CN2CC3CC(C2)c2cccc(=O)n2C3)cc1` (stereo not given) stands -9.1%; under `CCOc1ccc(C2SCC(=O)Nc3c2c(=O)[nH]n3C2CCCCCC2)cc1` (stereo not given), -11.1%; under `CCC(=NCCC1=CCCCC1)c1c(O)[nH]c(=O)[nH]c1=O`, 22.3%.
Under `O=c1c2ccccc2nc(CSc2ncnc3nc[nH]c23)n1-c1ccccc1` stands 64.8% (active); under `CCCCNC(=O)c1c(N)n(CCCOC)c2nc3ccccc3nc12`, 47.2%.
Then `CCCCn1c(=O)c(C(=O)Nc2ccccc2S(N)(=O)=O)c(O)c2ccccc21`, with -11.7%.
As to `COc1ccc(C2NCc3ccc4c(c3-n3cccc32)OCO4)cc1O` (stereo not given), the cytotoxicity was 59.8% (active).
As to `c1cc2n(c1)-c1c(ccc3c1OCO3)CNC2c1ccc2c(c1)OCO2` (stereo not given), the cytotoxicity is 27.4%.
Then `CN(C)CCc1nc2ccccc2c(=O)n1-c1ccccc1`, with 11.7%.
Under `CCN(CC)C(=O)c1ccc(NC(=O)Cn2nc(C)c3ccccc3c2=O)cc1` stands -7.8%; under `COc1ccc(C2SCC(=O)Nc3c2c(=O)[nH]n3C2CCCCCC2)cc1` (stereo not given), 80.4% (active); under `CCOC(=O)c1ccc(N2C(=O)CC(N3CCC(C#N)(c4ccccc4)CC3)C2=O)cc1` (stereo not given), -11.3%.
Turning to `C=CCn1c(O)c(C(C)=NCCN2CCOCC2)c(=O)[nH]c1=O`, the cytotoxicity was 3.7%.
Then `CC(C)C(=O)N1CCN(CCN=Cc2c(O)n(C)c(=O)n(C)c2=O)CC1`, with 0.5%.
As to `NCCc1c[nH]c2ccc(F)cc12`, the cytotoxicity was -7.8%.
Consider `COc1ccc(C2NCc3ccc4c(c3-n3cccc32)OCO4)cc1OC` (stereo not given), for which the cytotoxicity was 3.2%.
With `Nc1c(C(=O)NCCN2CCOCC2)c2nc3ccccc3nc2n1Cc1ccco1`, the cytotoxicity is 20.7%.
On to `CC(=NCc1ccc(F)cc1)c1c(O)n(C)c(=O)n(C)c1=O`, for which the cytotoxicity was 37.8%.
Under `CC(C)[C@H]1C(=O)N2CCC[C@H]2[C@]2(O)O[C@](NC(=O)[C@@H]3C=C4c5cccc6[nH]cc(c56)C[C@H]4N(C)C3)(C(C)C)C(=O)N12` stands -1.3%.
Under `CN=C(SCc1cc2c(cc1Cl)OCO2)c1c(O)n(C)c(=O)n(C)c1=O` stands -13.4%.
Then `O=C(Nc1ccc(OC(=O)N2CCCC2)cc1)N1CCOCC1`, with -8.6%; and `COc1ccc(C2SCC(=O)Nc3c2c(=O)[nH]n3C2CCCCC2)cc1` (stereo not given), with -1.2%.
In the case of `CC(C)OC(=O)c1c(N)n(Cc2ccco2)c2nc3ccccc3nc12`, the cytotoxicity was -9%.
Then `O=c1[nH]c(=O)n(Cc2ccccc2)c(O)c1C=NCCN1CCNCC1`, with -15%; and `O=C(C(Cc1ccccc1)NS(=O)(=O)c1ccc(F)cc1)N1CCC2(CC1)OCCO2` (stereo not given), with 10.2%.
As to `O=C1NC(=O)C2(Cc3ccccc3N3CCCC32)C(=O)N1c1ccccc1` (stereo not given), the cytotoxicity was -2.3%.
Under `C=CCN1C(=O)C2(C(C(=O)OCC)=C(N)Oc3ccccc32)C2=C1CCCC2=O` (stereo not given) stands -6.6%; under `CC1SC2(CN3CCC2CC3)NC1=O` (stereo not given), -32%.
Then `CSc1nnc(C2CCNCC2)n1C`, with -11.4%; and `Cc1ccc2c(c1)C1CN(C)CCC1N2C(=O)c1ccco1` (stereo not given), with 2.2%.
Under `CCOC(=O)c1cccc([P+](=O)O)c1` stands 7.5%; under `COc1ccc(Cn2c(N)c(C(=O)NCc3ccco3)c3nc4ccccc4nc32)cc1OC`, 3.1%; under `CCn1nc(-c2ccccc2)nc2c(=O)n(C)c(=O)nc1-2`, 123% (active).
Regarding `Cc1ccc2c(c1)CC1(CN2C)C(=O)NC(=O)N(CCC2=CCCCC2)C1=O` (stereo not given), the cytotoxicity was 5.2%.
As to `CCCCn1c(N)c(C(=O)OCC2CCCO2)c2nc3ccccc3nc21` (stereo not given), the cytotoxicity is 34.2%.
On to `CCCCn1c(O)c(C(CC)=Nc2cccc(C(=O)O)c2)c(=O)[nH]c1=O`, for which the cytotoxicity is -13.6%.
As to `O=C(c1csc2c1CCCCC2)N1CCC2(CC1)OCCO2`, the cytotoxicity was -9.8%.
Under `CC(C)CC1C(C#N)=C(N)Oc2c1c(=O)oc1ccccc21` (stereo not given) stands 8.9%; under `Cn1c(O)c(C=NCCOc2ccc(Cl)cc2)c(=O)n(C)c1=O`, -12.3%; under `CCCCCn1c(=O)c(C(=O)Nc2ccncc2)c(O)c2ccccc21`, 73.1% (active).
Then `O=P1(NC2CCCC2)COc2ccccc2OC1`, with -11.9%.
Then `C=Cn1ccnc1P(=S)(c1c(C)nn(-c2ccccc2)c1C)c1nccn1C=C`, with 8.8%; and `Cc1ccc(CN2CCN(C)CC2)c(C)c1`, with 14.3%; and `Cc1ccc(S(=O)(=O)N2CN3CCN(C3)C2)cc1`, with 11.8%.
Regarding `Cc1oc(-c2ccc(Cl)cc2)nc1CS(=O)CC(=O)N1CCC2(CC1)OCCO2` (stereo not given), the cytotoxicity is -19.8%.
Under `CCCCCn1c(=O)c(C(=O)NCc2ccncc2)c(O)c2ccccc21` stands 33.3%; under `CCOc1ccc(-n2c(CC)nc3ccccc3c2=O)cc1`, 1.5%; under `COc1cccc(OC)c1C1=NCC(=O)Nc2c1oc1ccc(Br)cc21`, 56.7% (active).
Consider `COCCOC(=O)c1c(N)n(Cc2ccc(OC)cc2)c2nc3ccccc3nc12`, for which the cytotoxicity was -9.2%.
Then `O=C1NC(=O)C(CCc2ccncc2)(C2CCCCC2)C(=O)N1`, with -0.4%.
As for `O=c1c(C=NCCN2CCNCC2)c(O)n(C2CCCCC2)c(=O)n1C1CCCCC1`, the cytotoxicity is 95.1% (active).
On to `CC(=NCCCN1CCCCC1)c1c(O)n(Cc2ccccc2)c(=O)[nH]c1=O`, for which the cytotoxicity was 9.4%.
As to `O=P(/C(=N/O)N1CCCCC1)(N1CCOCC1)N1CCOCC1`, the cytotoxicity is -3.8%.
Then `CCCCc1ccc2[nH]cc(CCN)c2c1`, with 89.6% (active).
As for `Cc1ccc2c(c1)CC1(CN2C)C(=O)NC(=O)N(c2ccccc2C)C1=O` (stereo not given), the cytotoxicity is 8.7%.
Then `CCCCn1c(O)c(C=NCCCN(CC)CC)c(=O)[nH]c1=O`, with 6.9%; and `CC(C)CCOC(=O)c1c(N)n(CC2CCCO2)c2nc3ccccc3nc12` (stereo not given), with 26.1%; and `CC(C)CCn1c(N)c(C(=O)OCC2CCCO2)c2nc3ccccc3nc21` (stereo not given), with 51.5% (active).
As to `CCCCCCn1c(N)c(C(=O)NCCN2CCOCC2)c2nc3ccccc3nc21`, the cytotoxicity was 86.3% (active).
Under `CCCCCCn1c(=O)c(C(=O)Nc2ccncc2)c(O)c2ccccc21` stands 46.4%; under `COc1ccc2[nH]cc(CCN(C)C)c2c1`, 19.9%; under `O=P(OCC(F)(F)C(F)F)(N1CCOCC1)N1CCOCC1`, -6.6%.
With `O=C(NCC(c1cccnc1)N1CCOCC1)Oc1ccccc1` (stereo not given), the cytotoxicity was 2.6%.
